Assay results published in PubChem BioAssay AID449762 (Southern Research Specialized Biocontainment Screening …, 2010).
Among all 330,000 compounds or so, about 1,900 (0.58%) were called active. Roughly 4% stayed inconclusive and do not appear here. Rule as the data show it: inconclusive = inhibition above about 70% without an active follow-up result; inactive = below that. These entries were drawn from the full list. Entries with a potency or affinity are not part of this list.

Test: M. tuberculosis growth inhibition, HTS (AID 449762);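 also: bacterial growth assessed after seven days of incubation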
Settings: M. tuberculosis H37Rv growth inhibition, 7H9 media; at 25 µM; stronger effect = higher value
With `Cc1ccc(-c2cc(C(=O)N3CC(C)OC(C)C3)c3ccccc3n2)o1` (stereo unspecified) the inhibition was -3.5% (inactive).
In the case of `COc1ccc2nc(NC(=O)C3CSC4(C)CCC(=O)N34)sc2c1` (stereo unspecified), the inhibition is reported as 8.66% (inactive).
For `COc1ccc(C(CNC(=O)c2cccc(NS(=O)(=O)c3ccccc3)c2)N(C)C)cc1` (stereo unspecified), the inhibition was -11.7% (inactive).
In the case of `CCCCCCOC(=O)C(C#N)c1nc2ccccc2nc1N1CCCCC1` (stereo unspecified), the inhibition is reported as 6.23% (inactive).
With `CCCCCCOC(=O)C(C#N)c1nc2ccccc2nc1N1CCOCC1` (stereo unspecified) the inhibition was 5.48% (inactive).
For `CCOC(=O)CC(=O)CSc1nccc(-c2cccnc2)n1`, the inhibition was 2.54% (inactive).
In the case of `COc1cc(OC)cc(C(=O)NCc2ccc3c(c2)cc(C)n3C)c1`, the inhibition is reported as 55.2% (inactive).
In the case of `O=S(=O)(NC1CCCCC1N1CCN(c2ccc(F)cc2)CC1)c1ccccc1` (stereo unspecified), the inhibition is reported as 11.3% (inactive).
For `COc1ccc(-c2ccc(N(C)C)cc2)cc1[C@H]1[C@@H]2C=CCC[C@@]2(C)C(=O)N1Cc1ccccc1`, the inhibition was -2.81% (inactive).
For `COc1ccc(-c2ccc(C)cc2)cc1[C@H]1[C@@H]2C=CCC[C@@]2(C)C(=O)N1Cc1ccccc1`, the inhibition was 2.77% (inactive).
With `CC(Sc1ccc(S(=O)(=O)N2CCOCC2)cc1[N+](=O)[O-])C(=O)O` (stereo unspecified) the inhibition was 1.21% (inactive).
With `O=C(/C=C/c1ccccc1)N1CCC(N2CCC(C(=O)N3CCOCC3)CC2)CC1` the inhibition was -6.29% (inactive).
With `CCSc1cc(N2CCOCC2)nc(-c2ccccc2)n1` the inhibition was 8.27% (inactive).
For `Cc1cc(C)n(-c2ccccc2[N+](=O)[O-])n1`, the inhibition was -3.52% (inactive).
In the case of `O=[N+]([O-])c1ccccc1/C=N/Nc1nc(N2CCCC2)nc(N2CCCC2)n1`, the inhibition is reported as 2.55% (inactive).
In the case of `O=C(/C(=C/c1ccc(Cl)cc1)c1nc2ccccc2[nH]1)c1ccccc1`, the inhibition is reported as 0.75% (inactive).
For `O=C(/C(=C\c1ccccc1)c1nc2ccccc2[nH]1)c1ccc(Cl)cc1`, the inhibition was 12.1% (inactive).
In the case of `Nc1nsnc1C(=O)NCCO`, the inhibition is reported as -5.83% (inactive).
For `O=C1CS/C(=N/N=C/c2c[nH]c3ccccc23)N1`, the inhibition was 2.46% (inactive).
In the case of `O=C(CSc1n[nH]c(-c2ccccc2)n1)N1CCOCC1`, the inhibition is reported as -3.77% (inactive).
For `O=C(CN1CCCC1)NN=C(c1ccccc1)c1ccccc1`, the inhibition was -2.73% (inactive).
For `CCN(CC)CC(=O)NN=C(c1ccccc1)c1ccccc1`, the inhibition was -1.34% (inactive).
In the case of `NC(=S)N=Nc1c(O)[nH]c2c(Br)cc(Br)cc12`, the inhibition is reported as -0.35% (inactive).
In the case of `COc1ccc(C(=O)NCC(=O)NCC(=O)OCC(=O)c2ccc(Br)cc2)cc1`, the inhibition is reported as 7.79% (inactive).
In the case of `Cc1csc(NC(=O)COCC(=O)O)c1-c1nc2ccccc2s1`, the inhibition is reported as -5.81% (inactive).
In the case of `Cc1csc(NC(=O)CSCC(=O)O)c1-c1nc2ccccc2s1`, the inhibition is reported as -1.68% (inactive).
For `Cc1cc(C(=O)OCC(=O)Nc2ccc(F)cc2F)c(C)o1`, the inhibition was 4.91% (inactive).
For `COc1ccc(/C=C/C(=O)NC2CC3CCC2C3)cc1` (stereo unspecified), the inhibition was 14.7% (inactive).
In the case of `O=C(/C=C/c1ccccc1)NC1CC2CCC1C2` (stereo unspecified), the inhibition is reported as -10.2% (inactive).
With `Cc1c(C(=O)NC(C(C)C)C(C)C)cccc1[N+](=O)[O-]` the inhibition was -0.36% (inactive).
For `CC1CN(c2ccc(C(=O)c3ccccc3C(=O)O)cc2[N+](=O)[O-])CC(C)O1` (stereo unspecified), the inhibition was -1.03% (inactive).
In the case of `O=C1CCCC2=C1C(c1ccco1)Nc1ccc(C(=O)c3ccccc3)cc1N2` (stereo unspecified), the inhibition is reported as 1.55% (inactive).
In the case of `O=C1CCCC2=C1C(c1ccccn1)Nc1ccc(C(=O)c3ccccc3)cc1N2` (stereo unspecified), the inhibition is reported as -10.7% (inactive).
With `O=C(NCc1cccnc1)c1cccc(OC2CCN(Cc3ccc(CO)o3)CC2)c1` the inhibition was 3.84% (inactive).
For `CCOC(=O)N1CCc2c(sc(NC(=O)C3=COCCO3)c2C(N)=O)C1`, the inhibition was -6.06% (inactive).
With `CCOC(=O)N1CCc2c(sc(NC(C)=O)c2C(N)=O)C1` the inhibition was -2.99% (inactive).
For `CCOc1ccccc1NC(=O)COC(=O)CC(NC(N)=O)c1ccc(Cl)cc1` (stereo unspecified), the inhibition was 3.03% (inactive).
In the case of `COC(=O)c1cc(C(=O)c2cc(F)ccc2O)cn2c(=O)c3c(C)c(C)sc3nc12`, the inhibition is reported as 3.12% (inactive).
For `CCc1c(C)sc2nc3c(C(=O)N4CCOCC4)cc(C(=O)c4ccccc4O)cn3c(=O)c12`, the inhibition was 51.4% (inactive).
For `CC(=NCc1cccnc1)c1c(O)n(-c2ccccc2)c(=O)[nH]c1=O`, the inhibition was -3.76% (inactive).
With `COC(=O)c1cc(-c2ccc(OC)cc2)n[nH]1` the inhibition was -1.36% (inactive).
In the case of `COc1ccc(O)c(-c2cc(-c3ccc(F)cc3)n[nH]2)c1`, the inhibition is reported as 0.76% (inactive).
In the case of `Cc1nc(SCc2c(F)cccc2Cl)n[nH]1`, the inhibition is reported as -11.2% (inactive).
With `CCSC(=Nc1ccccc1)Nc1ccccc1` the inhibition was -1.05% (inactive).
In the case of `COc1ccc(C(CC(=O)NC(C)c2ccc(-c3ccccc3)cc2)NC(C)=O)cc1` (stereo unspecified), the inhibition is reported as 3.36% (inactive).
In the case of `Cc1nnc(N/N=C/c2c(O)n(-c3cccc(C(F)(F)F)c3)c(=O)c3ccccc23)[nH]c1=O`, the inhibition is reported as 3.05% (inactive).
For `Cc1cc(=O)[nH]c(N/N=C/c2c(O)n(-c3ccccc3)c(=O)c3ccccc23)n1`, the inhibition was 31.9% (inactive).
With `CNS(=O)(=O)c1ccc2c(c1)oc(=O)c1cc(S(=O)(=O)NC)ccc12` the inhibition was -1.49% (inactive).
For `Cn1c(=N)n(CC(=O)c2cccs2)c2ccccc21`, the inhibition was -0.34% (inactive).
In the case of `COc1ccc(-c2ccnc3nc(N4CCOCC4)nn23)cc1`, the inhibition is reported as 1.34% (inactive).
For `c1ccc(-c2ccnc3nc(N4CCN(c5ccccc5)CC4)nn23)cc1`, the inhibition was -7.9% (inactive).
For `C[C@H]1CN([C@@H](C)CO)C(=O)Cc2cc(NS(C)(=O)=O)ccc2O[C@@H]1CN(C)Cc1ccc(Cl)c(Cl)c1`, the inhibition was 4.73% (inactive).
With `COc1ccc(C2=Nn3c(nnc3-c3ccccc3Cl)SC2)cc1OC1CCCC1` the inhibition was 51.6% (inactive).
With `COc1ccc(C2=Nn3c(nnc3-c3ccccc3OC)SC2)cc1OC1CCCC1` the inhibition was 63.1% (inactive).
With `COc1ccccc1OP(=O)(Nc1cccnc1)Oc1ccccc1OC` the inhibition was -4.39% (inactive).
For `CCN1CCN(Cc2c(OC)ccc3ccccc23)CC1`, the inhibition was 5.17% (inactive).
In the case of `C[C@H]1COC(=O)[C@H](Cc2ccc(F)cc2)CC/C=C/C[C@@H](CC(=O)N[C@@H](CO)Cc2ccccc2)C(=O)N1`, the inhibition is reported as 7.3% (inactive).
For `CCOc1ccc(C(=O)NCC(=O)N2CCC(C)CC2)cc1OCC`, the inhibition was -0.53% (inactive).
In the case of `Fc1ccc(NC(=S)Nc2cccc(Cl)c2)cc1`, the inhibition is reported as 21.8% (inactive).
With `Cc1csc(NC(=O)Nc2cccc(Cl)c2)n1` the inhibition was -2.56% (inactive).
In the case of `O=C(OCC(=O)N1CCc2ccccc21)c1cccnc1Cl`, the inhibition is reported as -2.8% (inactive).
In the case of `CSc1ncccc1C(=O)OCC(=O)N1CCc2ccccc21`, the inhibition is reported as -3.03% (inactive).
In the case of `CC1CCCC(NC(=O)COC(=O)COc2ccc(Br)cc2)C1C` (stereo unspecified), the inhibition is reported as 10.5% (inactive).
With `C/C(CCC12CC3CC(CC(C3)C1)C2)=N\NC(N)=S` the inhibition was -13.2% (inactive).
For `C/C(=N\NC(N)=S)C12CC3CC(CC(C3)C1)C2`, the inhibition was -3.2% (inactive).
In the case of `COc1ccc(/C=C/C(=O)N(CC(C)C)C2CCS(=O)(=O)C2)cc1` (stereo unspecified), the inhibition is reported as 3.62% (inactive).
For `O=C(NCC1CCCO1)C1CC(=O)N(C2CCCCCC2)C1` (stereo unspecified), the inhibition was 5.65% (inactive).
For `CCOc1ccc(NC(=O)c2ccc(OC)cc2)cc1`, the inhibition was -11.8% (inactive).
For `CCOC(=O)CSc1ncc(OC)c(Sc2ccc(Cl)cc2)n1`, the inhibition was 0.98% (inactive).
With `COc1ccc(NC(=O)c2ccc(-n3cccn3)nc2)cc1` the inhibition was -16.3% (inactive).
In the case of `CCOC(=O)C(C)Sc1ncc(OC)c(Sc2ccc(Cl)cc2)n1` (stereo unspecified), the inhibition is reported as 2.61% (inactive).
With `CC1Cc2ccccc2N1C(=O)CN(C)CC(=O)Nc1ccc(F)cc1` (stereo unspecified) the inhibition was -2.83% (inactive).
In the case of `CC(=O)c1cccc(N(C(=O)c2ccco2)C(C(=O)NC2CCCC2)c2ccccc2F)c1` (stereo unspecified), the inhibition is reported as 3.81% (inactive).
In the case of `CCCCn1c(N)c(N(CCC(C)C)C(=O)C2CCN(C(=O)c3ccccc3C)CC2)c(=O)[nH]c1=O`, the inhibition is reported as -4.26% (inactive).
With `COc1cc(NC(=O)C2CCCN(S(=O)(=O)c3ccc4[nH]c(=O)ccc4c3)C2)cc(OC)c1` (stereo unspecified) the inhibition was -0.31% (inactive).
In the case of `NC(=O)c1cc([N+](=O)[O-])ccc1NCc1cccnc1`, the inhibition is reported as -8.59% (inactive).
For `CCOC(=O)c1ccccc1C(=O)OCC`, the inhibition was 7.16% (inactive).
In the case of `Cc1ccc(NC2=C(N3CCCCC3)C(=O)c3ccccc3C2=O)cc1`, the inhibition is reported as -7.72% (inactive).
With `O=C1C(Nc2ccccc2)=C(N2CCCCC2)C(=O)c2ccccc21` the inhibition was 30.1% (inactive).
With `Cc1ccc(CN(C(=O)c2ccco2)C2CCS(=O)(=O)C2)cc1` (stereo unspecified) the inhibition was -3.45% (inactive).
For `CCCN1C(=O)C2(OCCO2)c2cc(Cl)ccc21`, the inhibition was 3.45% (inactive).
With `CN(C)c1ccc(N=Nc2ccccc2C(=O)OCC(=O)N2CCCCCC2)cc1` the inhibition was 11.9% (inactive).
In the case of `COC(=O)c1ccccc1NC(=O)COC(=O)c1ccccc1N=Nc1ccc(N(C)C)cc1`, the inhibition is reported as 5.14% (inactive).
In the case of `Clc1ccc(-c2cn3c(n2)SCC3)cc1`, the inhibition is reported as 9.61% (inactive).
For `CCSc1ncc(/C=N/Nc2ccc([N+](=O)[O-])cc2)n1C`, the inhibition was -1.1% (inactive).
For `CCSc1ncc(/C=N/Nc2ccc(F)cc2)n1C`, the inhibition was -4.38% (inactive).
With `Cc1cc(C(=O)NNC(=O)c2cccc(C(F)(F)F)c2)no1` the inhibition was -7.27% (inactive).
For `CCOc1ccc(C(=O)NC(C)(C)CC)cc1`, the inhibition was 26.1% (inactive).
In the case of `CCOc1ccc(C(=O)CCN2CCCCC2)cc1`, the inhibition is reported as 42.5% (inactive).
For `CCCOc1ccc(C(=O)CCN2CCCCC2)cc1`, the inhibition was 23.5% (inactive).
For `Cc1ccc(-c2nc(S(=O)(=O)c3ccc(C)cc3)c(SCC(=O)NCC3CCCO3)o2)cc1` (stereo unspecified), the inhibition was 8.98% (inactive).
With `CC(=O)c1ccc(NC(=O)CCc2nc3sc4c(c3c(=O)[nH]2)CCCC4)cc1` the inhibition was 16.8% (inactive).
For `CCn1cc(Br)c(C(=O)Nc2ccc(OC)cc2)n1`, the inhibition was -0.58% (inactive).
In the case of `CC(C)OC(=O)c1ccc(NC(=O)c2cncc(Br)c2)cc1`, the inhibition is reported as 33% (inactive).
With `COc1ccc(NC(=S)NC(=O)c2cncc(Br)c2)cc1` the inhibition was -11.5% (inactive).
With `CCn1cc(Br)c(C(=O)NC(=S)Nc2ccc(C(=O)OC)cc2)n1` the inhibition was 9.85% (inactive).
